According to PubChem BioAssay (NCI):
This is part of a sample that, as a whole, favours compounds with a hit. Of some 83,000 tested, about 20% had one in any assay.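 Single-concentration screen, 48 h exposure, 96-well plates. Endpoint: percent growth. Below 10 = active.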 Active and inactive are the calls of the source.

Assays:
Assay in all cases: NCI-60 one-dose screen, 48 h (100 = growth as untreated, 0 = no growth, -100 = all killed)
Conditions in all cases: 10 µM
[1] = system: NCI-H23 lung
[2] = system: NCI-H226 lung
[3] = system: NCI-H322M lung
[4] = system: HOP-62 NSCLC
[5] = system: NCI-H460 lung
[6] = system: HOP-92 NSCLC
[7] = system: NCI-H522 lung
[8] = system: A549/ATCC NSCLC
[9] = system: 786-0 renal
[10] = system: COLO 205 colon

Measured: growth

CCC(O)CC(CC)CO (stereo not drawn)
inactive: [1] 101% | [2] 102% | [3] 110% | [4] 108% | [5] 94.3% | [6] 98.8% | [7] 117% | [8] 105% | [9] 106% | [10] 117%

CC(=O)CC(=O)N(C)C
inactive: [1] 102% | [2] 94.5% | [3] 101% | [4] 98.8% | [5] 104% | [6] 81.8% | [7] 88.5% | [8] 101% | [9] 97.8% | [10] 115%

CSc1[nH]c(=O)ncc1F
inactive: [1] 101% | [2] 99.7% | [3] 97.8% | [4] 109% | [5] 106% | [6] 116% | [7] 100% | [8] 93.3% | [9] 104% | [10] 110%

CCN(CC)CCCC(C)Nc1ccnc(/C=C/c2ccc(Cl)cc2)c1 (stereo not drawn)
inactive: [1] 67.4% | [2] 62.6% | [3] 21.3% | [4] 38.4% | [9] 45.2%
active: [5] 9.3% | [6] -19.8% | [7] -38.6% | [8] 9.38% | [10] -64.4%

CCOC(=O)c1cc(/C=C/c2cccc(Cl)c2)on1
inactive: [1] 81.1% | [2] 95.1% | [3] 96.1% | [4] 99.9% | [5] 99.3% | [6] 88.8% | [7] 74.6% | [8] 104% | [9] 97.7% | [10] 119%

CCOc1ccc2[nH]c(=S)sc2c1
inactive: [1] 94.4% | [2] 109% | [3] 105% | [4] 99.1% | [5] 110% | [6] 82.2% | [7] 104% | [8] 103% | [9] 99.7% | [10] 112%

CC1(C)S(=O)(=O)OCCOS1(=O)=O
inactive: [1] 103% | [2] 102% | [3] 100% | [4] 98.4% | [5] 105% | [6] 83.8% | [7] 99.6% | [8] 92% | [9] 102% | [10] 116%

CN1C(=O)CN2CCc3ccccc3C2c2cc(Cl)ccc21 (stereo not drawn)
inactive: [1] 87.1% | [2] 60.8% | [3] 93.4% | [4] 79.8% | [5] 97.5% | [6] 77.2% | [7] 75.7% | [9] 97.4% | [10] 110%

CN(C)c1ccc2oc(=O)c3ccccc3c2c1
inactive: [1] 98.3% | [2] 81.3% | [3] 94.8% | [4] 78% | [5] 97.3% | [6] 68.3% | [7] 97.1% | [8] 105% | [9] 79.5% | [10] 119%

CCN1C(=O)/C(=C/C=C/N(C)c2ccccc2)SC1=S
inactive: [1] 92.9% | [2] 66.4% | [3] 94.6% | [4] 36.2% | [5] 94.7% | [6] 103% | [7] 60.9% | [8] 82.8% | [9] 79.8% | [10] 104%

CCOC(=O)c1[nH]c(C)c(C(C)=O)c1C
inactive: [1] 94.2% | [2] 103% | [3] 101% | [4] 89.7% | [5] 103% | [6] 51% | [7] 83.8% | [8] 105% | [9] 83.5% | [10] 115%

O=C(O)c1cc([N+](=O)[O-])ccc1Cl
inactive: [1] 104% | [2] 107% | [3] 117% | [4] 113% | [5] 114% | [6] 82.1% | [7] 73% | [8] 95.3% | [9] 99.2% | [10] 107%

O=C(c1ccccc1)C1CCC1
inactive: [1] 102% | [2] 102% | [3] 101% | [4] 94.5% | [5] 107% | [6] 86.6% | [7] 85.9% | [8] 71.6% | [9] 107% | [10] 112%

CC(=O)c1ccc(C)c(N)c1
inactive: [1] 81.5% | [2] 95.8% | [3] 121% | [4] 99.6% | [5] 111% | [6] 92.9% | [7] 99.9% | [8] 92.8% | [9] 103% | [10] 110%

O=C(NN=C1CCCCC1)C(=O)NN=C1CCCCC1
inactive: [1] 105% | [2] 101% | [3] 124% | [4] 98.1% | [5] 117% | [6] 101% | [7] 98.7% | [9] 105% | [10] 106%
